For six molecules, outcome and AC50 results are on record in PubChem BioAssay (EPA / NIEHS).

Read-out in assay [1]: Interferon-gamma inducible Protein 10 (IP10), CXCL10 (gene 3627)
In words: BSK_hDFCGF_IP10: BioMAP Diversity Plus: hDFCGF Assay for Interferon-gamma inducible Protein 10 (IP10) Biomarker Activity (AID 2283053). The conditions noted are these: primary human foreskin fibroblasts; actives raise or lower the signal. In a few lines:
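ELISA quantification of IP-10 after a 24 h chemical exposure of human dermal foreskin fibroblast primary cultures. Both increases and decreases versus DMSO fitted.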

Read-out in assay [2]: Urokinase-type plasminogen activator receptor (uPAR), PLAUR (gene 5329)
In words: BSK_CASM3C_uPAR: BioMAP Diversity Plus: CASM3C Assay for Urokinase-type plasminogen activator receptor (uPAR) Biomarker Activity (AID 2283054).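 Further: cell-surface uPAR protein level quantified by ELISA.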 The conditions noted are these: primary human coronary artery smooth muscle cells; actives raise or lower the signal.

Read-out in assay [3]: Vascular cell adhesion molecule 1 (VCAM1), VCAM1 (gene 7412)
In words: BSK_CASM3C_VCAM1: BioMAP Diversity Plus: CASM3C Assay for Vascular cell adhesion molecule 1 (VCAM1) Biomarker Activity (AID 2283055).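 Further: VCAM-1 protein level quantified by ELISA on the cells.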 The conditions noted are these: primary human coronary artery smooth muscle cells; actives raise or lower the signal.

Read-out in assay [4]: Collagen III, COL3A1 (gene 1281)
In words: BSK_hDFCGF_CollagenIII: BioMAP Diversity Plus: hDFCGF Assay for Collagen III Biomarker Activity (AID 2283056). The settings on record: primary human foreskin fibroblasts; actives raise or lower the signal. In a few lines:
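Human foreskin primary fibroblasts were exposed to test chemicals for 24 h, after which collagen III was quantified by ELISA. Activity was fitted bidirectionally against DMSO as negative control and baseline.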

Read-out in assay [5]: Epidermal growth factor receptor (EGFR), EGFR (gene 1956)
In words: BSK_hDFCGF_EGFR: BioMAP Diversity Plus: hDFCGF Assay for Epidermal growth factor receptor (EGFR) Biomarker Activity (AID 2283057). The settings on record: primary human foreskin fibroblasts; actives raise or lower the signal. In a few lines: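 EGFR levels by ELISA in human dermal fibroblast cultures, 24 h post-treatment, fitted bidirectionally versus DMSO. Parallel wells stained with sulforhodamine B to detect overt cytotoxicity.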

Read-out in assay [6]: Interleukin-8 (IL8), CXCL8 (gene 3576)
In words: BSK_hDFCGF_IL8: BioMAP Diversity Plus: hDFCGF Assay for Interleukin-8 (IL8) Biomarker Activity (AID 2283058). The settings on record: primary human foreskin fibroblasts; actives raise or lower the signal. The essentials:
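hDFCGF human dermal fibroblasts; 24 h chemical exposure; IL-8 by ELISA; bidirectional curve fit vs DMSO baseline; gain or loss of signal scored.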

Assay [7] is described as follows: BSK_hDFCGF_Proliferation: Cell Proliferation Assessment in the BioMAP Diversity Plus: hDFCGF Assay (AID 2283059).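 Further: curves fitted for both rise and fall of signal versus DMSO baseline.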 The settings on record: primary human foreskin fibroblasts. In a few lines:
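Primary human foreskin fibroblasts, sub-confluent; […]; 10% TCA fix, 0.1% SRB stain, A560 total protein. Gain/loss fitted bidirectionally vs DMSO control.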

Read-out in assay [8]: Macrophage colony-stimulating factor (MCSF), CSF1 (gene 1435)
In words: BSK_hDFCGF_MCSF: BioMAP Diversity Plus: hDFCGF Assay for Macrophage colony-stimulating factor (MCSF) Biomarker Activity (AID 2283060). The settings on record: primary human foreskin fibroblasts; actives raise or lower the signal. The essentials: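 Human foreskin primary fibroblasts were treated with test chemical for 24 h, and M-CSF was then measured by ELISA. Data were fitted bidirectionally against DMSO as the negative control and activity baseline.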

Assay [9] is described as follows: BSK_hDFCGF_SRB: Viability Assessment in the BioMAP Diversity Plus: hDFCGF Assay (AID 2283061).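 Further: cells exposed to compound for 24 h before the read.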 The settings on record: primary human foreskin fibroblasts. In a few lines:
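Human foreskin primary fibroblasts were treated with compound and assessed 24 h after dosing. Total protein was measured by sulforhodamine B staining (0.1% SRB after 10% TCA fixation, 560 nm read) as a cytotoxicity marker, with bidirectional fitting against DMSO baseline.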

Read-out in assay [10]: TIMP metallopeptidase inhibitor 1 (TIMP1), TIMP1 (gene 7076)
In words: BSK_hDFCGF_TIMP1: BioMAP Diversity Plus: hDFCGF Assay for TIMP metallopeptidase inhibitor 1 (TIMP1) Biomarker Activity (AID 2283062). The conditions noted are these: primary human foreskin fibroblasts; actives raise or lower the signal. The essentials:
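Primary human foreskin fibroblasts in the hDFCGF system were dosed with compound for 24 h, then TIMP-1 was measured by ELISA. Activity was fitted bidirectionally relative to DMSO control; parallel SRB staining assessed cytotoxicity.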

Read-out in assay [11]: Monokine induced gamma interferon (MIG), CXCL9 (gene 4283)
In words: BSK_hDFCGF_MIG: BioMAP Diversity Plus: hDFCGF Assay for Monokine induced gamma interferon (MIG) Biomarker Activity (AID 2283063). The conditions noted are these: primary human foreskin fibroblasts; actives raise or lower the signal. The essentials: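 ELISA read-out of MIG from primary human dermal fibroblasts 24 h post-dosing. Gain or loss of signal fitted bidirectionally, DMSO as baseline.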

Read-out in assay [12]: Matrix Metallopeptidase 1 (MMP1), MMP1 (gene 4312)
In words: BSK_hDFCGF_MMP1: BioMAP Diversity Plus: hDFCGF Assay for Matrix Metallopeptidase 1 (MMP1) Biomarker Activity (AID 2283064). The settings on record: primary human foreskin fibroblasts; actives raise or lower the signal. The essentials: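 ELISA read-out of MMP1 from human foreskin fibroblasts (primary skin cells), 24 h post-dose. Gain or loss of signal was fitted bidirectionally versus DMSO negative control; cytotoxicity was checked by SRB in parallel cultures.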

Read-out in assay [13]: Vascular cell adhesion molecule 1 (VCAM1), VCAM1 (gene 7412)
In words: BSK_hDFCGF_VCAM1: BioMAP Diversity Plus: hDFCGF Assay for Vascular cell adhesion molecule 1 (VCAM1) Biomarker Activity (AID 2283065).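 On AC50: VCAM-1 protein level quantified by ELISA after 24 h chemical exposure.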 The settings on record: primary human foreskin fibroblasts; actives raise or lower the signal. The essentials:
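Primary human foreskin fibroblasts (hDFCGF system) were dosed with chemical and VCAM-1 was measured by ELISA 24 h later. Bidirectional curve fitting used DMSO as negative control and activity baseline.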

Read-out in assay [14]: Plasminogen activator inhibitor-1 (PAI1), SERPINE1 (gene 5054)
In words: BSK_hDFCGF_PAI1: BioMAP Diversity Plus: hDFCGF Assay for Plasminogen activator inhibitor-1 (PAI1) Biomarker Activity (AID 2283066). The conditions noted are these: primary human foreskin fibroblasts; actives raise or lower the signal. In a few lines: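 PAI-1 levels in human dermal foreskin fibroblasts were quantified by ELISA 24 h after dosing, with gain or loss analysed against DMSO. Overt cytotoxicity was checked by sulforhodamine B total-protein staining in parallel cultures.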

Read-out in assay [15]: Intercellular Adhesion Molecule 1 (ICAM1), ICAM1 (gene 3383)
In words: BSK_KF3CT_ICAM1: BioMAP Diversity Plus: KF3CT Assay for Intercellular Adhesion Molecule 1 (ICAM1) Biomarker Activity (AID 2283067). The settings on record: primary human keratinocytes with fibroblasts; actives raise or lower the signal. The essentials:
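Human keratinocyte plus foreskin fibroblast primary co-culture was exposed to chemical for 24 h. ICAM-1 was then quantified by ELISA, and the data were fit bidirectionally against DMSO as the negative control and baseline.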

Read-out in assay [16]: Interferon-gamma inducible Protein 10 (IP10), CXCL10 (gene 3627)
In words: BSK_KF3CT_IP10: BioMAP Diversity Plus: KF3CT Assay for Interferon-gamma inducible Protein 10 (IP10) Biomarker Activity (AID 2283068). The conditions noted are these: primary human keratinocytes with fibroblasts; actives raise or lower the signal. The essentials:
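In a primary skin co-culture of keratinocytes and fibroblasts, IP-10 is quantified by ELISA at 24 h after dosing. SRB staining of parallel wells monitors overt toxicity. Curves are fitted both directions against DMSO.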

The nature of assay [17]: BSK_KF3CT_SRB: Viability Assessment in the BioMAP Diversity Plus: KF3CT Assay (AID 2283069).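 Further: fitted for both signal gain and loss against DMSO baseline.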 The conditions noted are these: primary human keratinocytes with fibroblasts. In a few lines: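 SRB read-out at 560 nm (0.1% stain, TCA-fixed cells) gauges overt cytotoxicity in a human skin keratinocyte–fibroblast co-culture 24 h post-dosing. Signal change was fitted bidirectionally relative to DMSO control.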

Read-out in assay [18]: Interleukin-1 alpha (IL1a), IL1A (gene 3552)
In words: BSK_KF3CT_IL1a: BioMAP Diversity Plus: KF3CT Assay for Interleukin-1 alpha (IL1a) Biomarker Activity (AID 2283070). The conditions noted are these: primary human keratinocytes with fibroblasts; actives raise or lower the signal. In a few lines: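 Primary skin co-culture (keratinocytes, foreskin fibroblasts), 24 h exposure; ELISA for IL-1a; bidirectional curve fit vs DMSO.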

Read-out in assay [19]: TIMP metallopeptidase inhibitor 2 (TIMP2), TIMP2 (gene 7077)
In words: BSK_KF3CT_TIMP2: BioMAP Diversity Plus: KF3CT Assay for TIMP metallopeptidase inhibitor 2 (TIMP2) Biomarker Activity (AID 2283071). The settings on record: primary human keratinocytes with fibroblasts; actives raise or lower the signal. The essentials:
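TIMP-2 measured by ELISA at 24 h in human keratinocyte/fibroblast primary co-cultures exposed to chemicals. Both increases and decreases were fitted against DMSO. Parallel cultures were stained with SRB for total protein as an overt-cytotoxicity check.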

Read-out in assay [20]: Transforming growth factor beta 1 (TGFb1), TGFB1 (gene 7040)
In words: BSK_KF3CT_TGFb1: BioMAP Diversity Plus: KF3CT Assay for Transforming growth factor beta 1 (TGFb1) Biomarker Activity (AID 2283072). The settings on record: primary human keratinocytes with fibroblasts; actives raise or lower the signal. In a few lines:
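ELISA quantifies TGF-b1 at 24 h post-dose in a primary human skin co-culture of keratinocytes and fibroblasts, with gain or loss judged against DMSO. Parallel SRB total-protein staining flags overt cytotoxicity.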

Calls of active or inactive are those of the source. How the source made its calls: active means hit-call score of the fitted dose curve at least 0.9, where 1 is the maximum; inactive means score below 0.9.

On to `C[C@]12CCC(=O)C[C@@H]1CC[C@@H]1[C@@H]2CC[C@]2(C)[C@@H](O)CC[C@@H]12`, for which the result in assay [1], in [2], in assay [3], in assay [4], in assay [5] and in assay [6] was inactive. The result in [7], in assay [8], in assay [9], in assay [10], in assay [11] and in [12] was inactive. For the same molecule, the outcome in assay [13], in assay [14], in assay [15], in assay [16], in [17] and in assay [18] was inactive. Besides, the outcome in [19] and in assay [20] was inactive.

Take `O=S(=O)(c1ccc(Cl)cc1)c1ccc(Cl)cc1`: the outcome in assay [1], in assay [2], in assay [3], in [4], in assay [6] and in assay [7] was inactive. Also, the outcome in assay [8], in assay [9], in assay [10], in assay [11], in assay [12] and in assay [14] was inactive. The outcome in [15], in assay [16], in assay [17], in [18], in assay [19] and in assay [20] was inactive. Moreover, the AC50 in assay [13] was 5.32 µM (active).

For `COc1cc(OC)nc(NC(=O)NS(=O)(=O)c2ncccc2C(=O)N(C)C)n1`, the outcome in assay [1], in assay [2], in assay [3], in [4], in assay [5] and in assay [7] was inactive. Moreover, the result in assay [8], in assay [9], in [10], in assay [11], in assay [12] and in [13] was inactive. The outcome in [14], in assay [15], in [16], in assay [17], in assay [18] and in assay [19] was inactive. The result in assay [20] was inactive.

`O=C(O)C(Cl)(Cl)Cl`: the result in assay [1], in [2], in assay [3], in assay [4], in [7] and in [8] was inactive. Also, the result in assay [9], in assay [10], in [11], in [12], in assay [13] and in assay [14] was inactive. In addition, the outcome in [15], in assay [16], in assay [17], in assay [18], in assay [19] and in [20] was inactive.

Take `CCOP(=S)(OCC)Oc1ccc(S(C)=O)cc1` (configuration not stated): the outcome in [1], in [2], in assay [3], in assay [4], in assay [7] and in assay [8] was inactive. In addition, the result in assay [9], in assay [10], in assay [11], in assay [12], in assay [13] and in assay [14] was inactive. Further, the result in [15], in [16], in [17], in [18], in assay [19] and in assay [20] was inactive.

Consider `CC(C)c1ccc(CO)cc1`, for which the result in assay [1], in assay [2], in [3], in assay [4], in assay [7] and in assay [8] was inactive. The result in [9], in assay [10], in assay [11], in assay [12], in assay [13] and in assay [14] was inactive. The result in [15], in assay [16], in assay [17], in [18], in [19] and in [20] was inactive.

The AC50 is the concentration at which the activity in the assay is half-maximal.
